# Results taken from the supplement of paper PMC10515830.
# Where a name gives a salt, the structure may show the parent alone.
# Key:
# Settings in all cases: 10 µM; exposure time 6 h
# [1] = tested on: Danio rerio larvae (5 dpf); assay: difference in excitability vs DMSO (percentage points); higher = more excitable than DMSO
# In short: (§1)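 In 96-well plates, 48 wild-type zebrafish larvae aged 5 dpf per compound received 100 µL egg water with library compound at 10 µM final for 6 h. Three hours into this, a 3-h programme of moving lines and 100 ms, 400Hz tones ran at 28.5 ℃ while plates were photographed every 6 s. Z-LaP Tracker scored the behaviours, and each is given as the compound mean minus the vehicle control mean in percentage points.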
# [2] = tested on: Danio rerio larvae (5 dpf); assay: difference in startle response vs DMSO (percentage points); higher = stronger startle than DMSO
# In short: as §1
# [3] = tested on: Danio rerio larvae (5 dpf); assay: difference in activity during first hour vs DMSO (percentage points); higher = more activity than DMSO
# In short: as §1
# [4] = tested on: Danio rerio larvae (5 dpf); assay: difference in habituation to acoustic stimuli vs DMSO (percentage points); higher = more habituation than DMSO
# In short: as §1
# [5] = tested on: Danio rerio larvae (5 dpf); assay: difference in combined optomotor response to red, green and blue moving lines vs DMSO (percentage points); higher = stronger optomotor response than DMSO
# In short: as §1
Compound,difference in excitability [1],difference in startle response [2],difference in activity during first hour [3],difference in habituation to acoustic stimuli [4],difference [5]
C[C@]12CC[C@@H]3c4ccc(OS(=O)(=O)O)cc4CC[C@H]3[C@@H]1CCC2=O [Estropipate],1.84,-3.42,-3.25,-2.86,-4.79
Cc1cc2nc3c(=O)[nH]c(=O)nc-3n(C[C@H](O)[C@H](O)[C@H](O)COP(=O)(O)O)c2cc1C [Riboflavin 5'-monophosphate (sodium salt hydrate)],-1.24,-0.41,13.4,5.95,-0.41
CCCC(CCC)C(=O)O [Valproic Acid (sodium salt)],1.2,1.47,-1.97,-8.1,3.32
COc1cc(Cc2cnc(N)nc2N)cc(OC)c1OC [Trimethoprim],2.02,3.93,12.5,-7.9,12.7
COc1ccccc1OCC(O)CO (stereo not given) [Guaifenesin],1.91,-2.97,10.9,3.83,6.79
Cn1cnc([N+](=O)[O-])c1Sc1ncnc2[nH]cnc12 [Azathioprine],-3.13,3.25,-3.18,4.62,1.19
Cn1ccnc1S [Methimazole],-1.48,3.48,-0.609,0.155,3.45
CCOC(=O)[C@H](CCc1ccccc1)N[C@@H](C)C(=O)N1CCC[C@H]1C(=O)O [Enalapril (maleate)],0.733,3.17,-0.995,-3.38,7.06
CC(O)(P(=O)(O)O)P(=O)(O)O [Etidronate (sodium salt)],5.12,2.23,11.4,-1.7,4.9
Nc1nc(=O)c2nc(CNc3ccc(C(=O)N[C@@H](CCC(=O)O)C(=O)O)cc3)cnc2[nH]1 [Folic Acid],7.04,-0.204,15.5,2.6,6.5
O=C(O)c1cn(C2CC2)c2cc(N3CCNCC3)c(F)cc2c1=O [Ciprofloxacin (hydrochloride)],5.21,-3.39,16.5,2.26,2.77
CC(C)OC(=O)OCOP(=O)(CO[C@H](C)Cn1cnc2c(N)ncnc21)OCOC(=O)OC(C)C [Tenofovir Disoproxil (fumarate)],9.75,2.55,6.31,0.343,8.11
NC(=O)c1cn(Cc2c(F)cccc2F)nn1 [Rufinamide],3.01,4.27,8.13,0.975,7.5
CCCCCCCCCCC[C@@H](C[C@@H]1OC(=O)[C@H]1CCCCCC)OC(=O)[C@H](CC(C)C)NC=O [Orlistat],0.283,0.288,10.8,3.74,2.67
Cc1c(O)cccc1C(=O)N[C@@H](CSc1ccccc1)[C@H](O)CN1C[C@H]2CCCC[C@H]2C[C@H]1C(=O)NC(C)(C)C [Nelfinavir (mesylate)],17.7,0.499,-23,2.82,-10.2
COc1ccc(CCN(C)CCCC(C#N)(c2ccc(OC)c(OC)c2)C(C)C)cc1OC (stereo not given) [Verapamil (hydrochloride)],7.52,-8.68,-17.7,-4.3,-6.45
CC1(C)O[C@@H]2C[C@H]3[C@@H]4CCC5=CC(=O)CC[C@]5(C)[C@@]4(F)[C@@H](O)C[C@]3(C)[C@]2(C(=O)CCl)O1 [Halcinonide],-1.92,2.79,7.26,9.28,6.48
CC(=O)[C@@]1(O)CC[C@H]2[C@@H]3C[C@H](C)C4=CC(=O)C=C[C@]4(C)[C@@]3(F)[C@@H](O)C[C@@]21C [Fluorometholone],5.46,1.23,-2.26,4.02,1.57
NS(=O)(=O)c1cc2c(cc1Cl)N=CNS2(=O)=O [Chlorothiazide],-0.0236,-3.29,3.22,6.65,-5.74
CCN(Cc1ccncc1)C(=O)C(CO)c1ccccc1 (stereo not given) [Tropicamide],1.51,-4.55,14.3,-1.41,6.16
NCCc1ccc(O)c(O)c1 [Dopamine (hydrochloride)],4.19,-3.68,12.6,4.17,2.15
OB1OCc2cc(F)ccc21,13.7,-1.36,-11.7,2.38,4.85
O=C(O)c1cc(/N=N/c2ccc(O)c(C(=O)O)c2)ccc1O [Olsalazine (sodium salt)],-2.93,2.86,0.738,-4.79,-8.04
NC(=O)[C@@H]1CC[C@@H]2CN1C(=O)N2OS(=O)(=O)O [Avibactam (sodium salt)],1.97,0.773,5.58,4.75,6.37
CC1Cc2ccccc2N1NC(=O)c1ccc(Cl)c(S(N)(=O)=O)c1 (stereo not given) [Indapamide],4.58,1.23,7.09,-1.64,1.06
CO[C@H]1C[C@@H]2CC[C@@H](C)[C@@](O)(O2)C(=O)C(=O)N2CCCC[C@H]2C(=O)O[C@H]([C@H](C)C[C@@H]2CC[C@@H](OCCO)[C@H](OC)C2)CC(=O)[C@H](C)/C=C(\C)[C@@H](O)[C@@H](OC)C(=O)[C@H](C)C[C@H](C)/C=C/C=C/C=C/1C [Everolimus],1.38,1.06,1.4,-3.73,5.32
